Data taken from the supplement of paper PMC11732987, “Enantioselective OTUD7B fragment discovery through chemoproteomics screening and high-throughput optimisation” (Communications Chemistry, 2025).

Tests used:
Experiment in all cases: log2 ratio of Biotin-Ahx-Ub-VS probe labelling (fragment/DMSO); higher = less target engagement (more negative = stronger competition), active = hit call of the paper (q ≤ 0.05, log2 ratio ≤ -1)
Conditions in all cases: compound concentration: 200 uM; treatment time: 3 h
[1] = molecular target: T1, OTUD6B (UniProt Q8N6M0)
T1 sequence (whole entry): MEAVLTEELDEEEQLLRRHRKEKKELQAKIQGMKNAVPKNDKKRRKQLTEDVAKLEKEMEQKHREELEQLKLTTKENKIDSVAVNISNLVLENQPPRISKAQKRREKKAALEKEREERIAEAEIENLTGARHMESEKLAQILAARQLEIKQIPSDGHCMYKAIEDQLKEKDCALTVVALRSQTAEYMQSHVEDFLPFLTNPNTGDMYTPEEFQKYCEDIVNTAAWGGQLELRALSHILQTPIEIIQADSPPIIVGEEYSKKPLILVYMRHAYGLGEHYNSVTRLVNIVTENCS
Outline: (§1)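 HEK293T lysate, 495 µg per sample in Tris/CHAPS/IGEPAL buffer with protease inhibitors, was treated in triplicate with fragment at 200 µM or vehicle for 3 h and then with Biotin-Ahx-Ub-VS at 0.5 µM final for 1 h. Labelled DUBs were NeutrAvidin-enriched, digested with LysC and trypsin, and run by diaPASEF LC-MS/MS. Spectronaut label-free quantities were global-median-normalised, and values are average log2 fragment/vehicle ratios by unpaired t-test on proteins with ≥2 unique peptides.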

[2] = molecular target: T2, OTUD7B (UniProt Q6GQQ9)
T2 sequence (whole entry): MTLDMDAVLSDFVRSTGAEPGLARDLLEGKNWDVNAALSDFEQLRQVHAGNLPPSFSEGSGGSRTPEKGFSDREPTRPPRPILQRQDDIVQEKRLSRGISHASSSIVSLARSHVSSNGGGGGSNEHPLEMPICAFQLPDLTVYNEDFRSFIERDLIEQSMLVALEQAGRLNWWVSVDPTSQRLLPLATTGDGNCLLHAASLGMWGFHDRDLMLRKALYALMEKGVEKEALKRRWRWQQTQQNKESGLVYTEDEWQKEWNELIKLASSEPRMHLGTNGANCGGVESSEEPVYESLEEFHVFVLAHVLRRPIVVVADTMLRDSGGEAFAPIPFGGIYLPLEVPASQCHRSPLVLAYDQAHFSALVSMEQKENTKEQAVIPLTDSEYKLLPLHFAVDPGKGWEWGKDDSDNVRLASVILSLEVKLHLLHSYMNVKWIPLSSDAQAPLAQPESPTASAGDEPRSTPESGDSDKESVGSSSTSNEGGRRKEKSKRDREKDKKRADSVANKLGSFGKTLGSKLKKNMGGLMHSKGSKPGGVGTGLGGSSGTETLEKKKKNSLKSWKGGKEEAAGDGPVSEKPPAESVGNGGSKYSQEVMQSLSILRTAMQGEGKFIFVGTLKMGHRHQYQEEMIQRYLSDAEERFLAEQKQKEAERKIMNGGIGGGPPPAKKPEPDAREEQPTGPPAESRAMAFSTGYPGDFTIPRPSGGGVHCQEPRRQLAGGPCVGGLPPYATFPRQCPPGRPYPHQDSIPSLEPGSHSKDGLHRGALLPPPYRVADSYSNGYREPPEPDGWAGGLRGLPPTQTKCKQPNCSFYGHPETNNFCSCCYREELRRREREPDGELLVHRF
Outline: as §1

[3] = molecular target: PRPF8 (UniProt Q6P2Q9)
Outline: as §1

[4] = molecular target: T3, PSMD7 (UniProt P51665)
T3 sequence (whole entry): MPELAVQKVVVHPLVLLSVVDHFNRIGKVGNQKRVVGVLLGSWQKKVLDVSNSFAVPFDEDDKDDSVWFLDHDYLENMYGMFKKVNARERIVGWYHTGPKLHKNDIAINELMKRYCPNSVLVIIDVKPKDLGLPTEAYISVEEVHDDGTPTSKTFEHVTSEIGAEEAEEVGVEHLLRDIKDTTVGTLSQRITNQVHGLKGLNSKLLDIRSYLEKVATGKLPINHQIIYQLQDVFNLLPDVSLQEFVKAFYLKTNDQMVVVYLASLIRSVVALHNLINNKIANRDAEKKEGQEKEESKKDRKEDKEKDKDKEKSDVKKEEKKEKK
Outline: as §1

[5] = molecular target: UCHL1 (UniProt P09936)
Sequence of UCHL1 (P09936 whole entry, looked up): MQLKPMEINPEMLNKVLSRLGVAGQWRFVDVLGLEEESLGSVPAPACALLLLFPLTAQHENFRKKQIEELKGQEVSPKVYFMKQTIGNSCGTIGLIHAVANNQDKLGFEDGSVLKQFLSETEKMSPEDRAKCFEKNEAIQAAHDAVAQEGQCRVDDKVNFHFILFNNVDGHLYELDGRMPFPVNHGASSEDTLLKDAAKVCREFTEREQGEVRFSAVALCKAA
Outline: as §1

[6] = molecular target: T4, UCHL3 (UniProt P15374)
T4 sequence (whole entry): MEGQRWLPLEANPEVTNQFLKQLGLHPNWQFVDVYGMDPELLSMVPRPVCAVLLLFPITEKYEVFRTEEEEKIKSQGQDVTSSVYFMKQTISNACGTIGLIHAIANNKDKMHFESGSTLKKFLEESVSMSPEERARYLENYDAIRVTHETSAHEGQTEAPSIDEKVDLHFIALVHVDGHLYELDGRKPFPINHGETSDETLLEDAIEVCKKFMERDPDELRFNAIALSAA
Outline: as §1

[7] = molecular target: T5, UCHL5 (UniProt Q9Y5K5)
T5 sequence (whole entry): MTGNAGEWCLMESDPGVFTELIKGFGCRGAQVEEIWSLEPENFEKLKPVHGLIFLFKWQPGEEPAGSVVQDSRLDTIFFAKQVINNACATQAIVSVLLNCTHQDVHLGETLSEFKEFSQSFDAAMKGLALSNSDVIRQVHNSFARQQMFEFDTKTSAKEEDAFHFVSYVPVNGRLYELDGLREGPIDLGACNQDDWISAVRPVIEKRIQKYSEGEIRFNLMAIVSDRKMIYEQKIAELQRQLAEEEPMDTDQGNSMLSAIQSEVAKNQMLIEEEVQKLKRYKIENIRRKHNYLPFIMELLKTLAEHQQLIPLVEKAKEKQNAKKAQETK
Outline: as §1

[8] = molecular target: USP10 (UniProt Q14694)
Sequence of USP10 (Q14694 whole entry): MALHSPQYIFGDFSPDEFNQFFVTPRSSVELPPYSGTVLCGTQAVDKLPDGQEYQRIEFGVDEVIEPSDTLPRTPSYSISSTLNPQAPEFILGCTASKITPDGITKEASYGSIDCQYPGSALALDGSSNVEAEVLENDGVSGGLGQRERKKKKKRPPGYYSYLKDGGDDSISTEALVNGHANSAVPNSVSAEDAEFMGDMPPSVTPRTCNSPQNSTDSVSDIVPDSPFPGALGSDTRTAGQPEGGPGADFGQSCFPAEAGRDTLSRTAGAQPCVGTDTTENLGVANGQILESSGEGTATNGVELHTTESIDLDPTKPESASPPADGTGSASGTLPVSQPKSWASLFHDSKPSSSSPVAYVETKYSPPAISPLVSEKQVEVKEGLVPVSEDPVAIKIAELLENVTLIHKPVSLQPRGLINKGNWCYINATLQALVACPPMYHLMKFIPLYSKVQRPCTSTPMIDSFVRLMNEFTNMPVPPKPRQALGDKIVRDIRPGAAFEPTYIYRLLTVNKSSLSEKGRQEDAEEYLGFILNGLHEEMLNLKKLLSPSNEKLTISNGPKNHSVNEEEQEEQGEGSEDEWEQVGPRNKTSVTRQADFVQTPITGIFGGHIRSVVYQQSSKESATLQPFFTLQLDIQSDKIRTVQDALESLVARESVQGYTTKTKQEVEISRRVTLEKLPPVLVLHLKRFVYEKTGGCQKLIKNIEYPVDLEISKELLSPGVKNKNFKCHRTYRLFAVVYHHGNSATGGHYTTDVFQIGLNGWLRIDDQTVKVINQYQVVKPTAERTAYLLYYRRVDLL
Outline: as §1

[9] = molecular target: T6, USP15 (UniProt Q9Y4E8)
T6 sequence (whole entry): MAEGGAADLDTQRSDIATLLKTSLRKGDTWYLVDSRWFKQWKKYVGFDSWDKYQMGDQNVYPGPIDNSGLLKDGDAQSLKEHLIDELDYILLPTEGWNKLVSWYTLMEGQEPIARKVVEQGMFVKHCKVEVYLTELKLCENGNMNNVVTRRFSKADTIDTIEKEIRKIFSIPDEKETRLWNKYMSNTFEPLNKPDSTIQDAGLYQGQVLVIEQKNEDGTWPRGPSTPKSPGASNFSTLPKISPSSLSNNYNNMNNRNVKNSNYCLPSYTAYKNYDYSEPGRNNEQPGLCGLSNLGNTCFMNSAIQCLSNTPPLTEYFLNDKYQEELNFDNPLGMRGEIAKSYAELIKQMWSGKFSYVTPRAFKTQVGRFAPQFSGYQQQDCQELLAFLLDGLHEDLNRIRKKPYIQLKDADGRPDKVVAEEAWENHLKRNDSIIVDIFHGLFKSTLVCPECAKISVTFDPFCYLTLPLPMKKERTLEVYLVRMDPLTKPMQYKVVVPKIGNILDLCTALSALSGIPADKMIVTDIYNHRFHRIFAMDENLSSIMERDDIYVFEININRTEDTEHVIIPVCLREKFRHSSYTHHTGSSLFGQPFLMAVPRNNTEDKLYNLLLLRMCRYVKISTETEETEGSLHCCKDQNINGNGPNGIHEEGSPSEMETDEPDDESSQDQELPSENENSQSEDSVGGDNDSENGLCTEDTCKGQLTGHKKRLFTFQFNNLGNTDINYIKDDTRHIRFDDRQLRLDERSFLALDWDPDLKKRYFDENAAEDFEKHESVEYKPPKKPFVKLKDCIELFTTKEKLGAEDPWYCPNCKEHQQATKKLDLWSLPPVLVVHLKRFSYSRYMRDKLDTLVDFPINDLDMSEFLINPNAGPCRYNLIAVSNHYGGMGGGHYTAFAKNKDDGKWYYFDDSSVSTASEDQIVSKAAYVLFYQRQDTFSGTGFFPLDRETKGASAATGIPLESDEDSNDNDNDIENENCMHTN
Outline: as §1

[10] = molecular target: USP16 (UniProt Q9Y5T5)
Sequence of USP16 (Q9Y5T5 whole entry, looked up): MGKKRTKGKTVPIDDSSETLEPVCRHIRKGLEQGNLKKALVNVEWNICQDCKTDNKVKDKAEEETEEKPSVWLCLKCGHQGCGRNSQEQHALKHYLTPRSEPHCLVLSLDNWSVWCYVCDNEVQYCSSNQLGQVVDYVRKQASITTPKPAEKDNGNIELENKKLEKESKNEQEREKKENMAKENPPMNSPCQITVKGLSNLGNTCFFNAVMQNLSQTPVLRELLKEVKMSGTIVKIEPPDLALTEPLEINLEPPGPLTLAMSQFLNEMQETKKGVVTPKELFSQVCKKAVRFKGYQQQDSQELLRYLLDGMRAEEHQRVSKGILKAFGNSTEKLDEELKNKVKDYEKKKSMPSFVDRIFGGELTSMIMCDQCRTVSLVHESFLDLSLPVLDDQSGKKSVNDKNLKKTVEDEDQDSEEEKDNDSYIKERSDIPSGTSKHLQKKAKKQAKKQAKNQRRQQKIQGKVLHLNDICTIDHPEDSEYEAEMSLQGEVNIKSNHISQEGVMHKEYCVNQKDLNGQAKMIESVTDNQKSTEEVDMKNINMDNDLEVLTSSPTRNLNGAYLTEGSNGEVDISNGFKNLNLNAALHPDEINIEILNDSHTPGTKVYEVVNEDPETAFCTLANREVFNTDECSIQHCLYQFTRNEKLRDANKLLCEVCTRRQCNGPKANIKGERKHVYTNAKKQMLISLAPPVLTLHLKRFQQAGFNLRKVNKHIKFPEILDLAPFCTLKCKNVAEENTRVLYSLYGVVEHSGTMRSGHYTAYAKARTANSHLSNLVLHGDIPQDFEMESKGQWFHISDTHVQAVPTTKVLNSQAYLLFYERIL
Outline: as §1

Measured: log2 ratio of Biotin-Ahx-Ub-VS probe labelling

O=C(CCl)N1CCC(c2noc3cc(F)ccc23)CC1
inactive: [1] -0.0328 | [2] -0.608 | [3] -0.0836 | [4] -0.139 | [5] -0.799 | [6] 0.208 | [7] -0.186 | [8] -0.264 | [9] -0.468 | [10] -0.65
